Compound activity: PubChem BioAssay, Sanford-Burnham Center for Chemical Genomics
Only some compounds are listed: those with a hit (about 1.5% of all), similar ones and a draw of the others.
Neddylation inh: inhibitors of human cullin neddylation. AID 651699. P61081+Q13564. TR-FRET cullin neddylation, biochemical. inhibition, % at 25 µM. 360,000 tested, 0.58% active; in the data active = inhibition above about 36%
GC-B act: GC-B (human) receptor activation; 370,000 tested, 0.11% active; P20594; HEK293-GC-B cells, CNP EC30, cGMP TR-FRET; 0% at EC30 CNP, 100% saturating CNP; activation, % at 10 µM;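 active = activation at 10 µM reaching about 35% in either raw or pattern-adjusted values, limit read from the data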
NadD inh: blocks S. aureus nicotinate mononucleotide adenylyltransferase. purified NadD enzyme, colorimetric absorbance read-out. 360,000 tested, 0.78% active. inhibition, % at 20 µM. AID 602399; in the data active = inhibition above about 26%
NPR1 activator: GC-A (human) enzyme activation; P16066; HEK293 GC-A cells, cGMP TR-FRET, EC30 ANP; 0% at EC30 ANP, 100% saturating ANP; activation, % at 10 µM; 370,000 tested, 0.14% active; AID 1671463; in the data active = activation above about 40%
Starred values were filed as active, the others as inactive; i = inactive; . = no result given.

SMILES	Neddylation inh	GC-B act	NadD inh	NPR1 activator
CC(C)(C)c1cc[n+](/C(C(=S)Nc2ccccc2F)=C(/[O-])c2ccc3c(c2)OCCO3)cc1	-9	1	-1	-2
CC(=O)Oc1c(-c2ccco2)oc2ccccc2c1=O	46*	1	2	4
COC(=O)[C@]12C[C@H](CC(=O)NCCCN3CCCC3=O)C(=O)N(Cc3ccccc3)C1=C[C@H](COCc1ccccc1)O[C@@H]2C	.	2	.	-1
Cc1cc(NC(=O)CSc2nc3c([nH]c4ccccc43)c(=O)n2-c2ccccc2F)no1	-8	-2	9	73*
CN(C)S(=O)(=O)c1ccc(-c2csc(N/N=C/c3ccc(O)cc3)n2)cc1	15	3	38*	-1
CCCCn1c2nc3ccccc3nc2c2c(=O)n(CCC)cnc21	.	-4	-1	17
COC(=O)[C@]12C[C@H](CC(=O)N3CCN(C(=O)C4CC4)CC3)C(=O)N(Cc3ccccc3)C1=C[C@H](C1CCCC1)O[C@@H]2C	.	-10	.	-5
Cc1ccc(-c2ccc(C(=O)NCc3ccc(Cl)cc3)o2)c2ccccc12	-22	1	27*	-1
NC(=S)n1[nH]c(-c2ccc([N+](=O)[O-])cc2)c(N=Nc2ccc(Cl)cc2)c1=O	-33	.	68*	.
COCCNC(=O)c1ccc2c3n(nc2c1)-c1ccc(C)cc1CO3	52*	5	1	7
CC(=O)Nc1cc(-c2cccc(N)c2)cn2c(-c3ccc(C(C)=O)cc3)cnc12	5	35*	6	6
CC(C)(C)CCN1CCC[C@H](NC(=O)COc2ccc(F)c(Cl)c2)C1	.	-11	.	-3
Cc1ccc2c(CC(=O)OC3CCOC3=O)coc2c1 (configuration not stated)	4	2	-4	43*
Cc1cc(Br)c2nc3c(c(C(=O)O)c2c1)CCCCC3	i	18	3	64*
O=C(Nc1nnc(C2CC2)s1)C1Cc2ccccc2CN1C(=O)c1ccco1 (configuration not stated)	9	-1	11	-1
O=C(CCc1ccccc1)N[C@H]1[C@@H](OC(=O)c2cnccn2)CCC[C@]12C(=O)N(Cc1ccccc1)c1ccccc12	.	-1	.	-12
COc1cccc2[nH]c3ccccc3c(=O)c12	.	.	-1	.
O=C1C=CC2=C3c4cc(O)c(O)cc4CC3(O)COC2=C1O (configuration not stated)	-13	-4	48*	-12
CCC1=NN2C(=N)/C(=C\c3ccc(OCCOc4ccccc4OC)cc3)C(=O)N=C2S1	-1	0	25*	4
CCOC(CCNC(=O)CCC(=O)Nc1ccc2nc(N3CCN(C)CC3)cc(C)c2c1)OCC	36	-2	-6	0
COc1ccc(CCNC(=O)c2cc3c(=O)n4ccccc4nc3n(CCCN3CCOCC3)c2=N)cc1	29	-4	-3	2
CCOC(=O)[C@]12CCCCC/C=C\1N(Cc1ccc(OC)cc1)C(=O)[C@H]2CC(=O)NCc1cccs1	.	-7	.	-9
O=C1C(Cc2ccccc2)Nc2ncnc(N3CCc4ccccc4C3)c2N1Cc1ccccc1 (configuration not stated)	9	.	40*	.
COc1ccccc1CCn1cnc(-c2ccc(OC)c(OC)c2)c1CC(C)C	.	0	.	0
COc1cc(Nc2cc(C)n(-c3ccc(Cl)c(OC)c3)c(=O)c2)ccc1Cl	.	0	.	11
SMILES	Neddylation inh	GC-B act	NadD inh	NPR1 activator
O=C1C2C(C(=O)N1/N=C/c1ccc([N+](=O)[O-])o1)C1C=CC2C12CC2 (configuration not stated)	20	2	0	1
CC(=O)NCc1ccc(OCCCN2CCC(C(O)(c3ccccc3)c3ccccc3)CC2)cc1	.	-19	.	-16
Cc1cc(Nc2ccc(Cl)c(C(F)(F)F)c2)cc(=O)n1-c1ccc(Cl)c(C(F)(F)F)c1	.	-2	.	0
CCCCC1O[C@@H](C)[C@@H]2CN3CCc4c([nH]c5ccccc45)[C@@H]3C[C@@H]2N1C (some centres not stated)	.	2	.	-1
Cc1ccc(O)c(N=Cc2cc(Cc3ccccc3)cc([N+](=O)[O-])c2O)c1	-33	-8	54*	-4
Cc1cc(N2C(=O)C(O)=C(C(=O)c3cc4ccccc4o3)C2c2cccc(Br)c2)no1 (configuration not stated)	-3	-7	19	24
CC1(C)Cc2c(sc3nc(-c4ccccc4)n(N)c(=O)c23)CO1	15	0	11	3
O=c1[nH]c2cc3c(cc2cc1CN(CCO)S(=O)(=O)c1ccccc1)OCCO3	37*	-1	-3	1
CCN(CC)CCCNC(=O)c1cc2cc(Cl)ccc2nc1N	.	-2	.	-2
CN(C)S(=O)(=O)c1ccc2nc(COCc3nc4ccc(S(=O)(=O)N(C)C)cc4[nH]3)[nH]c2c1	.	-3	.	0
Cc1c(OCC(=O)NCc2ccccn2)ccc2c3c(c(=O)oc12)CCCC3	-12	0	8	3
Oc1c(Br)cc(Br)cc1C=Nc1cccc2ncccc12	55*	-6	6	0
COc1ccccc1NC(=O)c1cc2cc(Br)ccc2cc1O	-51	6	30*	10
CCOC(=O)c1cccc(NC(=O)CS(=O)(=O)Cc2nc(-c3cccc(OC)c3)oc2C)c1	-100	37*	1	25
CCOC(=O)Cn1cc(CN2C(C(=O)OC)CN(C3CCCC3)CCS2(=O)=O)nn1 (configuration not stated)	.	3	.	1
CS(=O)(=O)Nc1ccc(-c2cncc3nccn23)cc1	50*	0	5	4
CC1=NN(c2nc(N)nc(/C(C#N)=C/c3ccc([N+](=O)[O-])o3)n2)C(C)(C)C1	-33	41*	13	46*
CC(=O)OC(C)C1C2=C(C(=O)CC1(C)O)C(=O)c1c(ccc(-c3ccc4c(c3O)C(=O)C3=C(C4=O)C(C(C)OC(C)=O)C(C)(O)CC3=O)c1O)C2=O (configuration not stated)	-18	6	45*	1
Cc1cc(/C=C2\SC(=S)NC2=O)c(C)n1-c1cccc(O)c1	-3	-3	30*	-12
O=C(O[C@@H]1OC2COC(=O)c3cc(O)c(O)c(O)c3-c3c(cc(O)c(O)c3O)C(=O)O[C@@H]([C@H]1O)[C@@H]2O)c1cc(O)c(O)c(O)c1	38*	.	10	.
O=C(CCS(=O)(=O)c1ccccc1)Nc1ccc(F)cc1Cl	.	-4	.	2
